Experimental data published in paper PMC5540273 (PLoS ONE, 2017).

Tests used:
Conditions in all cases: concentration: 1 μM, replicates: in singlicate; n = 1
SRMS = test system: SRMS
SRPK1 = test system: SRPK1
SRPK2 = test system: SRPK2
SRPK3 = test system: SRPK3
STK16 = test system: STK16
STK33 = test system: STK33
STK35 = test system: STK35
STK36 = test system: STK36
STK39 = test system: STK39
SYK = test system: SYK
SgK110 = test system: SgK110
TAK1 = test system: T1, TAK1
T1 construct: gene MAP3K7

TAOK1 = test system: TAOK1
TAOK2 = test system: TAOK2
TAOK3 = test system: TAOK3
TBK1 = test system: TBK1
TEC = test system: TEC
TESK1 = test system: TESK1
TGFBR1 = test system: TGFBR1
TGFBR2 = test system: TGFBR2
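Further: KINOMEscan kinase panel screen.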

SMILES | %Inh (SRMS) [%] | %Inh (SRPK1) [%] | %Inh (SRPK2) [%] | %Inh (SRPK3) [%] | %Inh (STK16) [%] | %Inh (STK33) [%] | %Inh (STK35) [%] | %Inh (STK36) [%] | %Inh (STK39) [%] | %Inh (SYK) [%] | %Inh (SgK110) [%] | %Inh (TAK1) [%] | %Inh (TAOK1) [%] | %Inh (TAOK2) [%] | %Inh (TAOK3) [%] | %Inh (TBK1) [%] | %Inh (TEC) [%] | %Inh (TESK1) [%] | %Inh (TGFBR1) [%] | %Inh (TGFBR2) [%]
O=C(Nc1n[nH]c2nc(-c3ccco3)c(Br)cc12)c1ccc(CN2CCCC2)cc1.O=C(O)[C@H](O)[C@@H](O)C(=O)O [SB-742352] | 0 | 2 | 0 | 26 | 0 | 0 | 26 | 54 | 0 | 10 | 50 | 0 | 0 | 0 | 0 | 13 | 0 | 8 | 0 | 0
Oc1ccc2ncnc(Nc3ccc(OCc4ccccc4)cc3)c2c1 [GI262866] | 0 | 32 | 0 | 15 | 3 | 8 | 7 | 0 | 0 | 14 | 0 | 0 | 0 | 0 | 0 | 0 | 0 | 0 | 0 | 0
c1ccc(-c2ccc3c(-c4ccnc(Nc5ccc6c(c5)OCCO6)n4)cnn3n2)cc1 [GW818941] | 0 | 48 | 0 | 21 | 95.8 | 17 | 8 | 25 | 22 | 7 | 0 | 0 | 0 | 0 | 5 | 22 | 0 | 12 | 11 | 22
C[C@@H]1CCN(C(=O)CO)C[C@@H]1N(C)c1ncnc2[nH]ccc12 | 0 | 24 | 0 | 0 | 0 | 2 | 4 | 0 | 0 | 3 | 0 | 27 | 0 | 0 | 0 | 1 | 3 | 12 | 7 | 4
Cc1ccc(C)c(NC(=O)NCCNc2ccnc(Nc3ccc(F)cc3)n2)c1 [GSK1379878] | 0 | 0 | 0 | 0 | 100 | 0 | 0 | 0 | 0 | 17 | 0 | 0 | 0 | 0 | 0 | 7 | 0 | 32 | 0 | 0
Cc1ccc(NC(=O)c2cccc(C#N)c2)cc1-c1ccc(C(=O)Nc2ccncc2)cc1 [GSK1398463] | 0 | 11 | 0 | 12 | 0 | 0 | 5 | 0 | 16 | 0 | 3 | 0 | 0 | 23 | 3 | 20 | 11 | 0 | 0 | 0
Cl.Cn1ccc(-c2cccc(Nc3ccnc4cc(-c5nccs5)ccc34)c2)n1 [GW525701] | 0 | 0 | 51 | 0 | 4 | 0 | 0 | 0 | 6 | 0 | 19 | 0 | 0 | 0 | 0 | 17 | 17 | 34 | 12 | 0
CSc1nn2c(=O)cc(N3CCOCC3)nc2n1Cc1cccc(Cl)c1Cl [GSK2347225] | 0 | 13 | 0 | 0 | 14 | 3 | 65 | 28 | 0 | 30 | 0 | 0 | 2 | 0 | 3 | 10 | 18 | 7 | 0 | 0
NC(=O)c1sc(-n2cnc3ccccc32)cc1OCc1ccccc1F [GSK1024306] | 0 | 50 | 0 | 16 | 0 | 0 | 0 | 0 | 4 | 7 | 0 | 0 | 0 | 0 | 0 | 0 | 22 | 24 | 5 | 0
Fc1cccc(COc2ccc(Nc3ncnc4sc(-c5ccc[nH]5)cc34)cc2Cl)c1 [GW707818] | 14 | 19 | 3 | 0 | 26 | 8 | 0 | 0 | 9 | 13 | 0 | 0 | 10 | 8 | 14 | 2 | 0 | 5 | 37 | 3
